We go through 40 compounds from PubChem BioAssay (NCATS).

A number with no mark means an inactive call. The call rests on the fitted dose curve; in most records, active means well fitted activation curve with a large enough effect; inconclusive means small, poorly fitted or top-dose-only effect; inactive means flat fitted curve, though single readings scatter.

This assay in a line: Cellular Toxicity (caspase-3) Mesangial (AID 660).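 Further: combined caspase 3 and 7 activity read by Caspase-Glo luminescence; cells exposed to compound for 16 h before the caspase read.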 As to conditions: mesangial cells, normalized: DMSO 0%, 100 µM tamoxifen 100%; at 91.7 µM (top of the series). An excerpt: NIH Chemical Genomics Center [NCGC]
NIH Molecular Libraries Screening Centers Network [MLSCN]
National Institutes of Environmental Health Sciences [NIEHS]
National Toxicology Program [NTP]
We have developed a 1536-well cell-based assay for quantitative high throughput screening (qHTS) against a number of cell lines to determine in vitro caspase 3/7 of small molecules. This particular assay uses the mesangial cell line which is derived from normal human renal glomeruli.
NCGC Assay Protocol Summary:
The Caspase-Glo 3/7 assay (Promega) is a homogeneous method to measure caspase-3 and caspase-7 activities in cultured cells. The quantitation of caspase 3/7 activity is based on the cleavage of a peptide-aminoluciferin substrate. After caspase cleaves the substrate the free aminoluciferin is liberated and serves as the substrate of luciferase, which generates the light. The luminescent signal is proportional to amount of caspase 3/7 activity present.
Using the Caspase-Glo 3/7 assay, the amount of caspase 3/7 activity was measured in the mesangial cell line with complete culture medium following compound treatment for 16 hours. The assay was performed in opaque white 1536-well plates. In the screen, tamoxifen and doxorubicin were used as positive controls. Library compounds were measured for their ability to cause the activation of caspase 3/7 in the cell line, as reflected by an increase in luminescence signal, in a concentration-dependent manner. Data were normalized to the controls for basal activity (DMSO only) and 100% stimulation (100 uM tamoxifen). AC50 values were determined from concentration-response data modeled with the standard Hill equation.
qHTS protocol for caspase 3/7 assay in mesangial cell line
[Step] [Parameter] [Value] [Description]
1. Reagent; 5 uL; 1000 mesangial cells/well
2. Time; 5 hr; 37 °C incubation
4. Controls; 23 nL; Tamoxifen 0.23 uM to 100 uM & doxorubicin 7.0 pM to 100 uM
5. Time; 16 hr; 37 °C incubation
6. Reagent; 5 uL; Caspase-Glo 3/7 reagent
7. Time; 20 min; Room Temperature
8. Detection; Luminescence; Viewlux plate reader
Keywords: caspase 3/7, apoptosis, mesangial cell line, luminescence, NTPHTS, NTPHTS_NCGC, NIEHS, EPA, DSSTox, MLSMR, MLSCN, NIH Roadmap, qHTS, NCGC
With `O=C(O)/C=C/C(=O)O`, the caspase-3 activation is -0.622%.

As to `CCC(O)C(C)(C)C` (stereo not given), the caspase-3 activation was 0.94%.

As to `O=C1CCC(=O)O1`, the caspase-3 activation is 0.974%.

In the case of `CCc1ccccc1`, the caspase-3 activation was -1.29%.

With `Cc1ccc(C)o1`, the caspase-3 activation was -0.182%.

On to `CCCCCCCN`, for which the caspase-3 activation is 1.08%.

As for `CCCCCCCCCCCCOCC1CO1` (stereo not given), the caspase-3 activation was 1.85%.

Turning to `C=CCCCC`, the caspase-3 activation was -0.265%.

Take `CCOCCO`: the caspase-3 activation is -0.559%.

As for `NS(=O)(=O)O`, the caspase-3 activation is 1.36%.

For the compound `Cc1ccc(Br)cc1`, the caspase-3 activation was -0.699%.

With `CCCCCCCCCCCCC1CO1` (stereo not given), the caspase-3 activation is -0.00149%.

`C=Cc1ccccc1C=C`: the caspase-3 activation is 0.384%.

Consider `CC(C)C(C)C`, for which the caspase-3 activation was 0.762%.

Regarding `CC#N`, the caspase-3 activation was 1.61%.

For the compound `NC(=O)CCCCC(N)=O`, the caspase-3 activation was -0.354%.

Consider `CC(C)(C)c1ccc(OCC2CO2)cc1` (stereo not given), for which the caspase-3 activation is 1.34%.

With `CC(C)(C)OC=O`, the caspase-3 activation was 1.35%.

`NC(=O)/N=N/C(N)=O`: the caspase-3 activation was -0.26%.

For the compound `C=C(C)OC(C)=O`, the caspase-3 activation was -0.109%.

Take `Cc1ccc(C)c(N)c1`: the caspase-3 activation is 1.89%.

Consider `C1CCCC1`, for which the caspase-3 activation is -0.162%.

Take `Nc1cccc(S(=O)(=O)O)c1`: the caspase-3 activation is -0.0111%.

For the compound `Nc1ccc([N+](=O)[O-])c(N)c1`, the caspase-3 activation was -0.0443%.

For `O=C(O)c1ccc(Cl)cc1Cl`, the caspase-3 activation was -1.03%.

With `Cc1ccc(C(C)(C)C)cc1`, the caspase-3 activation was -0.798%.

Turning to `CCC(=O)/C=C/C1C(C)=CCCC1(C)C` (stereo not given), the caspase-3 activation was 0.383%.

Regarding `Nc1cccc(N)c1`, the caspase-3 activation was 0.868%.

In the case of `C=C(C)C(=O)OCCCCCC`, the caspase-3 activation is 0.76%.

Consider `Cc1ccc(C)c(O)c1`, for which the caspase-3 activation was 0.131%.

As for `CC(C=O)Cc1ccc(C(C)(C)C)cc1` (stereo not given), the caspase-3 activation was 0.925%.

In the case of `CCc1ccccc1O`, the caspase-3 activation is -0.562%.

Regarding `Cc1ccccc1Br`, the caspase-3 activation is -0.877%.

Take `BrC(Br)C(Br)Br`: the caspase-3 activation was -0.634%.

`O=C(O)c1ccccc1C(=O)O`: the caspase-3 activation is 1.74%.

Turning to `CCOCC(=O)O`, the caspase-3 activation was 1.49%.

Turning to `Cc1cc(C)cc(O)c1`, the caspase-3 activation is -0.0828%.

On to `Nc1ccc(Cl)cc1[N+](=O)[O-]`, for which the caspase-3 activation is 0.0963%.

On to `NCCCCCCN`, for which the caspase-3 activation was 0.654%.

As to `OC1CCCC1`, the caspase-3 activation was -0.56%.
